# In the library only some 2.7% were active in any assay of this set; here they are far more common.
# proKLK7 act = proKLK7 zymogen activators, primary screen, biochemical, fluorescence intensity; 370,000 compounds, 0.9% hits; purified proKLK7, EDANS-DABCYL substrate fluorescence; 100% is mature enzyme control, 0% vehicle; activation, % at 7 µM; Kallikrein-7 (Homo sapiens), P49862;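 active means activation above the mean of all tested compounds plus 3 SD, computed per campaign excluding outliers beyond control limits, cut at about 13% in these data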
# Neddylation inh = inhibitors of cullin neddylation, primary screen, biochemical, TR-FRET, uHTS, NAE and Ubc12. calls only at 25 µM. AID 651699, 2012. 360,000 compounds, 0.58% hits. NEDD8-conjugating enzyme Ubc12 (Homo sapiens) + NEDD8-activating enzyme E1 regulatory …; in the data active means inhibition above about 36%
# PfGluPho inh = PfG6PD enzyme inhibitors, primary screen, biochemical, fluorescence intensity, uHTS. 350,000 compounds, 0.78% hits. PfGluPho enzyme, NADPH resazurin-diaphorase fluorescence. glucose-6-phosphate dehydrogenase-6-phosphogluconolactonase (Plasmodium falciparum 3D7). inhibition, % at 20 µM. AID 504690, 2011;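 active means inhibition reaching at least a set limit at 20 µM in the primary screen, cut at about 59% in these data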;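 further: 0% = DMSO wells with substrate and 100% = DMSO wells lacking glucose-6-phosphate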
# FAS-TE inh = FAS thioesterase domain inhibitors, primary screen, biochemical, fluorescence intensity, uHTS | Fatty acid synthase (Homo sapiens), P49327 | recombinant FAS-TE, OMFH fluorogenic substrate, fluorescence endpoint | inhibition, % at 15 µM | 360,000 compounds, 0.67% hits;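 active means compounds whose normalised, plate-corrected inhibition of enzyme fluorescence in the single-dose primary screen is 50% or more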;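 further: 0% = DMSO with enzyme and 100% = substrate without enzyme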
# Neddyl inh conf = blockade of NEDD8 conjugation to cullin – biochemical, TR-FRET, single concentration, confirmation; TR-FRET cullin neddylation biochemical assay; shares compounds with Neddylation inh; 1,800 compounds, 13% hits; calls only at 25 µM; in the data active means inhibition above about 40%;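 further: neddylation substrate is the cullin 1 ring ligase complex with SKP2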
# Starred values were filed as active, the others as inactive; i = inactive; · = no result shown; + = active, no number.
SMILES,proKLK7 act,Neddylation inh,PfGluPho inh,FAS-TE inh,Neddyl inh conf
C=CCN(CC#CC1=CCCCC1)Cc1ccc(OC)cc1OC,0,·,·,·,·
Cc1ccc(O)c(/C=N/NC(=O)CN2CCCC2)c1,-43,+,-38,-1,i
CC1CC(=O)c2cnc(Nc3ccccc3)nc2C1 (stereo unspecified),0,+,-6,-3,·
Clc1cccc(CN2CCc3c([nH]c4ccccc34)C2)c1,1,+,0,14,i
O=C(CSc1ncnc2sc3c(c12)CCCC3)Nc1ccc(Oc2ccccc2)cc1,0,·,·,·,·
CC1=CN2C(=N)/C(=C/c3ccco3)C(=O)N=C2S1,2,i,8,-12,·
CC(=O)NCC1CCCN(Cc2cn(-c3ccccc3F)nc2-c2cc(C)sc2C)C1 (stereo unspecified),0,i,4,-5,·
Cn1c(=O)c(-c2ccccc2)nc2ccccc21,1,+,-1,-4,+
CCc1cc2c(=O)c(-c3nc4ccccc4n3C)c(C(C)C)oc2c(CN2CCN(C)CC2)c1O,12,·,-2,-6,·
N#C/C(=C\c1cccn1S(=O)(=O)c1ccccc1)S(=O)(=O)c1ccc(F)cc1,1,i,·,10,·
Cc1ccc(OCc2nnc(SCC(=O)Nc3ccc(S(N)(=O)=O)cc3)n2-c2ccc(Cl)cc2)cc1,0,·,·,·,·
Nc1nc2n(n1)C(c1cccc(Br)c1)CC(c1ccc(F)cc1)N2 (stereo unspecified),0,+,1,-6,i
Cc1cc(C(=O)NCc2ccccc2)c(=O)[nH]c1C,1,+,-11,-8,+
COc1cc(C(=O)NNC(=S)NC(=O)c2ccc(F)cc2)cc(OC)c1OC,0,+,-14,-6,i
Cc1[nH]c2ccccc2c1/C=N/NC(=O)c1cccc(Br)c1,·,i,19,7,·
Cc1cnn(-c2ccccc2)c1NC(=O)COCc1ccccc1,0,·,·,·,·
CCNC(=S)N(CCN(C)C)Cc1cc2cc3c(cc2[nH]c1=O)OCO3,4,+,3,-4,·
COc1ccccc1Nc1n[nH]c(=S)s1,1,i,51,-6,·
COc1cnn(-c2ccc(Br)cc2)c(=O)c1SCc1ccccc1,0,i,17,4,·
O=C(O)COc1cccc2nsnc12,0,i,18,-10,·
Cc1ccc(C)c2nc3sc(C(=O)N4CCOCC4)c(N)c3cc12,3,i,44,-4,·
CC(Oc1cc2oc(=O)c3c(c2cc1Cl)CCC3)C(=O)NCc1cccnc1 (stereo unspecified),1,+,1,-3,i
CCn1c(=O)c(CCC(=O)NCC2CCCO2)c(C)c2c(C)nn(-c3ccccc3)c21 (stereo unspecified),0,+,-12,6,i
Cc1cc(=O)oc2c(C)c(OC(C)C(=O)NCCN3CCOCC3)ccc12 (stereo unspecified),-1,i,-1,-5,·
CCCC[C@H](C(=O)N(C)c1ccccc1)[C@@H](O)c1ccc(Cl)cc1,0,·,·,·,·
SMILES,proKLK7 act,Neddylation inh,PfGluPho inh,FAS-TE inh,Neddyl inh conf
CCOC(=O)C1CC(=NO)c2ccc(OC)c(OC)c2C1 (stereo unspecified),1,+,31,-8,i
COC(=O)[C@]12C[C@H](CC(=O)N3CCCCC3)C(=O)N(Cc3ccccc3)C1=C[C@H](COCc1ccccc1)O[C@@H]2C,1,·,·,·,·
COc1ccc(/C=N/NC(=O)c2cc3cc(OC)c(OC)cc3[nH]2)cc1,8,+,15,1,i
COc1ccc(C(CCN2CCOCC2)c2c(OC)cc(OC)c3c(-c4ccccc4)cc(=O)oc23)cc1 (stereo unspecified),-9,+,0,18,i
Cc1ccc(-c2c(NC(=O)c3ccc(F)cc3)nc3ncccn23)cc1,9,·,·,·,·
Cc1cc(=O)n2[nH]c(-c3ccccc3)cc2n1,-3,+,0,-7,i
CCOC(=O)c1c(CN(CC)CC)oc2ccc(OC)cc12,3,+,-3,-15,i
Cc1nc2ccccn2c(=O)c1NC(=O)c1ccco1,-1,i,-3,-8,·
COc1ccc(-c2cc(C(=O)N3CCN(c4ncccn4)CC3)c3ccccc3n2)cc1OC,4,+,2,0,·
COC(=O)c1ccc(Cn2ccc3ccc(-c4ccc5ccn(C(=O)c6cccc(OC)c6)c5c4)cc32)cc1,-10,·,·,·,·
O=C(O)CN1C(=O)/C(=C\c2cc(Br)ccc2OCc2ccc(Cl)cc2Cl)SC1=S,·,i,-44,86*,·
CCc1ccc2oc(-c3ccc(OC)cc3)cc(=Nc3cccc(C(=O)O)c3)c2c1,-35,+,-29,11,i
CCOc1ccc2[nH]c(=O)c(CN(CCCN3CCOCC3)Cc3nnnn3Cc3ccc(OC)cc3)cc2c1,0,+,7,-6,i
CCOc1ccc2oc(C(=O)NNC(=O)c3csc(N4CCOCC4)n3)c(C)c2c1,0,+,-18,1,i
O=C(Cc1ccc(Cl)cc1Cl)Nc1cccc(S(=O)(=O)Nc2ccccc2F)c1,-1,i,70*,-7,·
Nc1nc2ncccc2cc1C(=O)c1c[nH]c2ccccc12,0,·,·,·,·
COc1ccc2c(c1)CCCN2C(=O)C1CCCN(S(=O)(=O)c2ccc(C)c(C)c2)C1 (stereo unspecified),0,·,·,·,·
COc1ccc2c(c1)[nH]c1c(Cl)ncnc12,0,+,21,-2,i
COc1ccc(-c2csc3ncnc(N4CCN(S(=O)(=O)c5cccc(Br)c5)CC4)c23)cc1,0,i,10,36,·
Cc1ccc(S(=O)(=O)/C(C#N)=C/c2c(N3CCN(C)CC3)nc3c(C)cccn3c2=O)cc1,5,i,1,16,·
Cn1cccc1C(=O)N1CCN(S(=O)(=O)c2ccc(F)cc2)CC1,-1,·,·,·,·
CCc1cc(=O)oc2cc(OCC(=O)N3CCC(C(=O)O)CC3)ccc12,1,i,2,-6,·
CC(=O)c1cc(-c2ccccc2-c2ccccc2)c(=O)n2c1CCC2,0,·,·,·,·
COc1ccc(F)cc1-c1cc(C(=O)Nc2ccc(NC(C)=O)cc2)[nH]n1,0,i,·,-1,·
COc1ccc(C(=O)c2[nH]c(N)c(C(=O)NCCc3c[nH]c4ccccc34)c2-c2ccccc2Br)cc1,-3,i,·,2,·
CSc1cnn(-c2ccccc2)c(=O)c1SC,0,i,2,-2,·

# Compound activity as filed in PubChem BioAssay.
